The whole screen tested about 5,500 compounds, of which about 2,000 (36%) were called active. Not shown: some 18% with an inconclusive outcome. No stated cut-off is given here; in the data, active means normalized growth mostly below about 0.91 (no sharp cut-off); inconclusive means no clear call, values can overlap the other calls; inactive means mostly above about 0.92. The list shows a part of the results.
Assay: chemical genetic growth profiling, strain panel (AID 1159580);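 further: tested at 20 µM; growth read once vehicle control cultures reached saturation at 30 °C; 1 = growth at the plate median or of vehicle wells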
Details: growth OD
[1] = S. cerevisiae deletion strains, locus YAL013W, strain DEP1, stronger effect = lower value
[2] = S. cerevisiae deletion strains, locus YAL040C, strain CLN3, stronger effect = lower value
[3] = S. cerevisiae deletion strains, locus YCL061C, strain MRC1 (second series), stronger effect = lower value
[4] = S. cerevisiae deletion strains, locus YDR150W, strain NUM1, stronger effect = lower value
[5] = S. cerevisiae deletion strains, locus YDR363W, strain ESC2, stronger effect = lower value
[6] = S. cerevisiae deletion strains, locus YER002W, strain NOP16, stronger effect = lower value
[7] = S. cerevisiae deletion strains, locus YGR078C, strain PAC10, stronger effect = lower value
[8] = S. cerevisiae deletion strains, locus YJR075W, strain HOC1, stronger effect = lower value
[9] = S. cerevisiae deletion strains, locus YNL175C, strain NOP13, stronger effect = lower value
[10] = S. cerevisiae deletion strains, locus YNL197C, strain WHI3, stronger effect = lower value
[11] = S. cerevisiae deletion strains, locus YNL224C, strain SQS1, stronger effect = lower value
[12] = S. cerevisiae deletion strains, locus YOR083W, strain WHI5 (second series), stronger effect = lower value
[13] = S. cerevisiae deletion strains, locus YPL055C, strain LGE1, stronger effect = lower value
[14] = S. cerevisiae deletion strains, locus YBR229C, strain ROT2, stronger effect = lower value
[15] = S. cerevisiae deletion strains, locus YDL101C, strain DUN1, stronger effect = lower value
[16] = S. cerevisiae deletion strains, locus YDL134C, strain PPH21, stronger effect = lower value
[17] = S. cerevisiae deletion strains, locus YHR030C, strain SLT2, stronger effect = lower value
[18] = S. cerevisiae deletion strains, locus YJR043C, strain POL32, stronger effect = lower value
[19] = S. cerevisiae deletion strains, locus YLR039C, strain RIC1, stronger effect = lower value
[20] = S. cerevisiae deletion strains, locus YLR262C, strain YPT6, stronger effect = lower value
[21] = S. cerevisiae deletion strains, locus YMR263W, strain SAP30, stronger effect = lower value
[22] = S. cerevisiae deletion strains, locus YMR307W, strain GAS1, stronger effect = lower value
[23] = S. cerevisiae deletion strains, locus YNL128W, strain TEP1, stronger effect = lower value
[24] = S. cerevisiae deletion strains, locus YNL153C, strain GIM3, stronger effect = lower value
[25] = S. cerevisiae deletion strains, locus YNL322C, strain KRE1, stronger effect = lower value
[26] = S. cerevisiae deletion strains, locus YOL006C, strain TOP1, stronger effect = lower value

Measured: normalized growth

Cc1nc(N=Nc2cc(S(=O)(=O)O)c3cc([N+](=O)[O-])cc(S(=O)(=O)O)c3c2)c(COP(=O)(O)O)c(C=O)c1O
inactive: [1] 0.999 | [2] 1.02 | [3] 1 | [4] 0.995 | [5] 1.01 | [6] 1.02 | [7] 1 | [8] 1 | [9] 0.997 | [10] 1 | [11] 1.01 | [12] 1.01 | [13] 1.02

NC(N)=Nc1ccc(Cl)cc1
inactive: [1] 1.01 | S. cerevisiae deletion strains, locus YBR021W, strain FUR4, stronger effect = lower value 1.01 | [14] 1.01 | S. cerevisiae deletion strains, locus YCL029C, strain bik1, stronger effect = lower value 1 | S. cerevisiae deletion strains, locus YDL035C, strain GPR1, stronger effect = lower value 1.02 | S. cerevisiae deletion strains, locus YDL074C, strain BRE1, stronger effect = lower value 1.04 | [15] 1.03 | [16] 1.02 | S. cerevisiae deletion strains, locus YDL185W, strain tfp1, stronger effect = lower value 1.01 | S. cerevisiae deletion strains, locus YDL192W, strain arf1, stronger effect = lower value 1.01 | S. cerevisiae deletion strains, locus YDR101C, strain arx1, stronger effect = lower value 0.99 | [4] 1.02 | S. cerevisiae deletion strains, locus YDR162C, strain NBP2, stronger effect = lower value 1.02 | S. cerevisiae deletion strains, locus YDR318W, strain mcm21, stronger effect = lower value 0.997 | S. cerevisiae deletion strains, locus YDR388W, stronger effect = lower value 0.997 | S. cerevisiae deletion strains, locus YDR502C, strain sam2, stronger effect = lower value 1 | S. cerevisiae deletion strains, locus YER110C, stronger effect = lower value 0.996 | S. cerevisiae deletion strains, locus YER155C, strain BEM2, stronger effect = lower value 1.01 | S. cerevisiae deletion strains, locus YER167W, strain BCK2, stronger effect = lower value 1.03 | S. cerevisiae deletion strains, locus YGL078C, strain dbp3, stronger effect = lower value 0.996 | S. cerevisiae deletion strains, locus YGL086W, strain mad1, stronger effect = lower value 1 | S. cerevisiae deletion strains, locus YGL248W, strain PDE1, stronger effect = lower value 1.01 | [7] 1.02 | S. cerevisiae deletion strains, locus YGR135W, strain pre9, stronger effect = lower value 0.998 | S. cerevisiae deletion strains, locus YGR229C, strain SMI1, stronger effect = lower value 1.03 | S. cerevisiae deletion strains, locus YGR252W, strain gcn5, stronger effect = lower value 0.972 | [17] 1 | S. cerevisiae deletion strains, locus YHR079C, strain IRE1 (second series), stronger effect = lower value 1 | S. cerevisiae deletion strains, locus YHR094C, strain hxt1, stronger effect = lower value 0.988 | S. cerevisiae deletion strains, locus YHR129C, strain ARP1, stronger effect = lower value 1.01 | S. cerevisiae deletion strains, locus YHR200W, strain rpn10, stronger effect = lower value 0.999 | S. cerevisiae deletion strains, locus YIL066C, strain RNR3, stronger effect = lower value 1.02 | S. cerevisiae deletion strains, locus YIL073C, strain SPO22, stronger effect = lower value 1.09 | S. cerevisiae deletion strains, locus YIL125W, strain kgd1, stronger effect = lower value 1 | S. cerevisiae deletion strains, locus YIR030C, strain dcg1, stronger effect = lower value 0.992 | S. cerevisiae deletion strains, locus YJL095W, strain BCK1, stronger effect = lower value 1.02 | S. cerevisiae deletion strains, locus YJL134W, strain LCB3, stronger effect = lower value 1.01 | S. cerevisiae deletion strains, locus YJL168C, strain set2, stronger effect = lower value 1 | S. cerevisiae deletion strains, locus YJL187C, strain SWE1 (second series), stronger effect = lower value 1.01 | [8] 1.01 | S. cerevisiae deletion strains, locus YKL009W, strain mrt4, stronger effect = lower value 0.987 | S. cerevisiae deletion strains, locus YKL068W, stronger effect = lower value 0.988 | S. cerevisiae deletion strains, locus YKL085W, strain MDH1 (second series), stronger effect = lower value 1.01 | S. cerevisiae deletion strains, locus YKL085W, strain MDH1, stronger effect = lower value 1.01 | S. cerevisiae deletion strains, locus YKL190W, strain CNB1, stronger effect = lower value 1.02 | S. cerevisiae deletion strains, locus YKR001C, strain vps1, stronger effect = lower value 0.999 | [19] 1.1 | S. cerevisiae deletion strains, locus YLR058C, strain SHM2, stronger effect = lower value 1.01 | S. cerevisiae deletion strains, locus YLR102C, strain apc9, stronger effect = lower value 0.998 | [20] 1.07 | S. cerevisiae deletion strains, locus YLR268W, strain sec22, stronger effect = lower value 0.996 | S. cerevisiae deletion strains, locus YLR330W, strain CHS5, stronger effect = lower value 1.02 | S. cerevisiae deletion strains, locus YLR342W, strain FKS1 (second series), stronger effect = lower value 1.05 | S. cerevisiae deletion strains, locus YLR371W, strain rom2, stronger effect = lower value 0.996 | S. cerevisiae deletion strains, locus YLR418C, strain cdc73, stronger effect = lower value 1 | S. cerevisiae deletion strains, locus YML016C, strain PPZ1, stronger effect = lower value 1.02 | S. cerevisiae deletion strains, locus YML032C, strain rad52, stronger effect = lower value 0.961 | S. cerevisiae deletion strains, locus YML124C, strain tub3, stronger effect = lower value 0.99 | S. cerevisiae deletion strains, locus YMR078C, strain ctf18, stronger effect = lower value 0.995 | S. cerevisiae deletion strains, locus YMR223W, strain ubp8, stronger effect = lower value 0.998 | [21] 1.02 | [22] 1.01 | S. cerevisiae deletion strains, locus YNL067W, strain RPL9B, stronger effect = lower value 1.01 | [23] 1.05 | [24] 1.02 | S. cerevisiae deletion strains, locus YNL233W, strain BNI4, stronger effect = lower value 1.01 | S. cerevisiae deletion strains, locus YNL250W, strain rad50, stronger effect = lower value 0.984 | S. cerevisiae deletion strains, locus YNL271C, strain bni1, stronger effect = lower value 1 | S. cerevisiae deletion strains, locus YNL298W, strain CLA4, stronger effect = lower value 0.997 | S. cerevisiae deletion strains, locus YNL307C, strain MCK1, stronger effect = lower value 1 | [25] 1.01 | S. cerevisiae deletion strains, locus YNR052C, strain pop2, stronger effect = lower value 0.993 | [26] 1.18 | S. cerevisiae deletion strains, locus YOL012C, strain htz1 1.11 | S. cerevisiae deletion strains, locus YOL147C, strain pex11, stronger effect = lower value 0.995 | S. cerevisiae deletion strains, locus YOR061W, strain CKA2, stronger effect = lower value 1.02 | S. cerevisiae deletion strains, locus YOR136W, strain idh2, stronger effect = lower value 0.997 | S. cerevisiae deletion strains, locus YOR144C, strain elg1, stronger effect = lower value 0.984 | S. cerevisiae deletion strains, locus YOR184W, strain ser1, stronger effect = lower value 1.02 | S. cerevisiae deletion strains, locus YOR316C, strain cot1, stronger effect = lower value 1 | [13] 1.05 | S. cerevisiae deletion strains, locus YPR119W, strain clb2, stronger effect = lower value 0.988 | S. cerevisiae deletion strains, locus YPR141C, strain kar3, stronger effect = lower value 0.997 | S. cerevisiae deletion strains, locus YPR163C, strain tif3, stronger effect = lower value 0.997 | S. cerevisiae deletion strains, locus YPR167C, strain met16, stronger effect = lower value 0.997 | S. cerevisiae deletion strains, strain wtn01, stronger effect = lower value 0.999 | S. cerevisiae strains, strain wild type, stronger effect = lower value 1.01
active: [18] 1.17 [resistant] | S. cerevisiae deletion strains, locus YOR069W, strain VPS5, stronger effect = lower value 1.11 [resistant]

NC(N)=NC(N)=Nc1cccc(Cl)c1
inactive: [1] 1.01 | [2] 1 | [3] 1.01 | [5] 0.999 | [6] 0.993 | [8] 1 | [21] 0.999 | [23] 1.03 | [24] 1 | [9] 1.01 | [10] 1.04 | [11] 1.01 | [25] 0.995 | [12] 1.05 | [13] 1

NC(N)=NC(N)=Nc1cc(Cl)cc(Cl)c1
inactive: [1] 1 | [14] 1.01 | [15] 1 | [16] 1.01 | [4] 0.919 | S. cerevisiae deletion strains, locus YEL061C, strain CIN8, stronger effect = lower value 1.02 | [7] 1 | [17] 0.98 | S. cerevisiae deletion strains, locus YHR087W, strain rtc3, stronger effect = lower value 1.01 | S. cerevisiae deletion strains, locus YJL187C, strain SWE1, stronger effect = lower value 1.01 | [18] 0.999 | [8] 0.972 | [19] 0.975 | S. cerevisiae deletion strains, locus YLR058C, strain SHM2 (second series), stronger effect = lower value 0.999 | S. cerevisiae deletion strains, locus YLR085C, strain ARP6, stronger effect = lower value 1.03 | [20] 1 | S. cerevisiae deletion strains, locus YML094W, strain GIM5, stronger effect = lower value 1.03 | S. cerevisiae deletion strains, locus YMR219W, strain ESC1, stronger effect = lower value 0.99 | [21] 0.987 | [22] 0.889 | [24] 0.983 | S. cerevisiae deletion strains, locus YNL298W, strain CLA4 (second series), stronger effect = lower value 1.03 | [25] 0.999 | S. cerevisiae deletion strains, locus YNR030W, strain Alg12, stronger effect = lower value 1.02 | [26] 1.06 | [13] 0.884 | S. cerevisiae deletion strains, locus YPL241C, strain CIN2, stronger effect = lower value 1.01 | S. cerevisiae deletion strains, locus YPR135W, strain CTF4, stronger effect = lower value 1.15

From PubChem BioAssay AID1159580 (chemical genetic matrix, 2015)
